The values below come from PubChem BioAssay (NCATS).

This is one part of the list. Entries that show only a call come without a potency. Results filed as inconclusive are left out. Active and inactive are the calls of the source. Calls follow the shape of the full dose curve.
Potency is read from the fitted curve at half-maximal effect.

The assay deals with Polyprotein P1234 (Chikungunya virus (strain S27-African prototype)) (UniProt Q8JUX6). The assay can be described thus: Selectivity profile for inhibitors of NSP2Pro chikungunya virus (CHIKV): Endogenous NS2/3 peptide Counterscreen (AID 1964103). Also: nearly all actives have a fitted effect of over 55% in size. Particulars: Purified CHIKV nsP2 protease, endogenous NS2/3 peptide cleavage; series mostly up to 51 µM. From the text: PI: Natalia J. Martinez Ph.D.
Polyprotein P1234 (Chikungunya virus (strain S27-African prototype)), sequence (Q8JUX6 whole entry, looked up): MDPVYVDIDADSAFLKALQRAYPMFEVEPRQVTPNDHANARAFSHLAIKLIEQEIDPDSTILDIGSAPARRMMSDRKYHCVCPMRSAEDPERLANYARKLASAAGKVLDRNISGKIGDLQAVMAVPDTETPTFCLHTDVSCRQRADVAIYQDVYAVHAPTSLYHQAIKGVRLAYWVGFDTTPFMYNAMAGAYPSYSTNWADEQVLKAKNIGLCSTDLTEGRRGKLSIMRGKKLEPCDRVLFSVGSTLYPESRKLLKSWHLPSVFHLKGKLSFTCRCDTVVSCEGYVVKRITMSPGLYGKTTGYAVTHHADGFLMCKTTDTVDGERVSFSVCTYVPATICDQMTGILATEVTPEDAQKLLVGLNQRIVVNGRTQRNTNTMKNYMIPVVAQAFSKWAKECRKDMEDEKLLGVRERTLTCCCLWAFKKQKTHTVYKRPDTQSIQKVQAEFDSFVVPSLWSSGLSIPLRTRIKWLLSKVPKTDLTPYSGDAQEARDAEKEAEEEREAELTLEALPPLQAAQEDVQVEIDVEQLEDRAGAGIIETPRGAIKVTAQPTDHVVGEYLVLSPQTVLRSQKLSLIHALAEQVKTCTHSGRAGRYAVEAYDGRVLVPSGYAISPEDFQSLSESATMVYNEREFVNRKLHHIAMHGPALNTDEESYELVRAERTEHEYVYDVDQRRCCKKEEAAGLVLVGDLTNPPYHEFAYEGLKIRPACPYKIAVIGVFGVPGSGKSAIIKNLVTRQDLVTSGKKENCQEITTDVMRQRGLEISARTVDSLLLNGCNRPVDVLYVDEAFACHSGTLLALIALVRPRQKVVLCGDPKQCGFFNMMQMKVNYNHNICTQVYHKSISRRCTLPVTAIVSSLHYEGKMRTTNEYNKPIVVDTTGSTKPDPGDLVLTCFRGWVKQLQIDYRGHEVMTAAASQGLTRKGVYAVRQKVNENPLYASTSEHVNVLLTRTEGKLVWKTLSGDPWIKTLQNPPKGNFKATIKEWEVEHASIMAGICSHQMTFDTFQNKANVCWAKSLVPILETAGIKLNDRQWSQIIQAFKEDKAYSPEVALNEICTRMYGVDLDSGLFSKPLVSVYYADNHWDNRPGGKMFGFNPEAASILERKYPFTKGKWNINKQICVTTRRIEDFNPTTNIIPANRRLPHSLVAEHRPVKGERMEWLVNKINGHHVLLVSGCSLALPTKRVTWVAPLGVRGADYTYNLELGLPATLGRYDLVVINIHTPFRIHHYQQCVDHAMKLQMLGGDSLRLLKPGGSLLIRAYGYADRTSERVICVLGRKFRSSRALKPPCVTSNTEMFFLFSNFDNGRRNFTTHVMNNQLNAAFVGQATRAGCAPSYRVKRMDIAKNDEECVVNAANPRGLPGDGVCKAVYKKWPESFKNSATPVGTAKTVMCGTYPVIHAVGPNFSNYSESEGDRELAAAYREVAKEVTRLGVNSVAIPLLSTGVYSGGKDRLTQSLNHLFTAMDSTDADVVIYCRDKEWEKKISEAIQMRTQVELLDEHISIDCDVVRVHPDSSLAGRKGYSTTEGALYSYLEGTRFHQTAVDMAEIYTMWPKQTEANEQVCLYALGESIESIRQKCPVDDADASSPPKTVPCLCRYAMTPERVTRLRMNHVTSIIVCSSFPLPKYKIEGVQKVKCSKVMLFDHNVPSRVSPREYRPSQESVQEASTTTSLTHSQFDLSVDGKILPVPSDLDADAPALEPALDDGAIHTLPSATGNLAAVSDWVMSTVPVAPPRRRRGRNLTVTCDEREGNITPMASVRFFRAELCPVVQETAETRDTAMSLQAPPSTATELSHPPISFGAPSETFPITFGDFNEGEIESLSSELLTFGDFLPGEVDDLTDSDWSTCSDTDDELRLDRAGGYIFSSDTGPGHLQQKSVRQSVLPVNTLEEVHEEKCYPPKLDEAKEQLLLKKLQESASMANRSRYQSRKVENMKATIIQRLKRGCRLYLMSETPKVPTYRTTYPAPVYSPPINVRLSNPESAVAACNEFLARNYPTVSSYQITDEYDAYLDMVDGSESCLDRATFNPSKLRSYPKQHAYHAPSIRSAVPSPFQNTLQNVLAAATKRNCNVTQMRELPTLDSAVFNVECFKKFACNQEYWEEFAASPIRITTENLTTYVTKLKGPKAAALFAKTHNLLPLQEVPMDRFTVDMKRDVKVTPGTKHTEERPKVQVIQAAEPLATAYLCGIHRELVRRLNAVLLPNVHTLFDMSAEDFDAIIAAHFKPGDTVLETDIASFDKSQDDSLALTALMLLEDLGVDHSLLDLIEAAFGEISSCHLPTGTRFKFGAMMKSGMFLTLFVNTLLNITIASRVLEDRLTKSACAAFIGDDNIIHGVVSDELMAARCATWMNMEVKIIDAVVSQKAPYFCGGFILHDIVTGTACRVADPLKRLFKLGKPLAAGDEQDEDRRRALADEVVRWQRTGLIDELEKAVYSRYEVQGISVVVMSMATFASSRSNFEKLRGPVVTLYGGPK
National Center for Advancing Translational Sciences (NCATS),
National Institute of Health (NIH), Rockville, Maryland
Chikungunya virus (CHIKV) is a mosquito-borne RNA virus that has emerged as one of the most important global arboviral threats in the last decade. Although the first CHIKV vaccine has recently been FDA approved for use in healthy adults at increased risk, to date, there are no available antiviral drugs for CHIKV infection. CHIKV nsP2 protease plays a crucial role in the processing of the viral polypeptide precursor to release enzymes required for viral replication, thus making it a promising drug target for antiviral discovery. Here, we established a high-throughput pipeline to identify small molecule inhibitors of nsP2 proteolytic activity. The pipeline is composed of a suite of 1,536-well in vitro assays to support quantitative high-throughput (qHTS) screening campaigns. Specifically, we developed a fluorescence resonance energy transfer (FRET)-based assay using a fluorogenic peptide substrate encompassing an endogenous cleavage site and purified recombinant protease domain (nsP2pro). Using this assay, we interrogated ~37,000 small molecules, including those in drug repurposing libraries as well as chemically diverse and medicinal chemistry-friendly compounds. Hits were selected for follow-up validation against full-length nsP2 and an additional peptide. FRET-based 1,536-well assays for papain, hepatitis C virus NS3-4A, and human furin proteases were implemented to characterize compound selectivity. […] Novel compounds were identified to be potential nsP2 inhibitors and molecular docking analyses were performed to explain the binding mode of selected hits. In vitro antiviral activity was evaluated for a subset of compounds using a high-throughput CHIKV infection assay. To our knowledge, the pipeline presented here is unprecedented for CHIKV antiviral discovery research.
PROTOCOL TABLE (as described by Inglese J, Shamu CE and Guy RK. 2007)
SEQUENCE No. (e.g., 1, 2, 3, etc.); […] (e.g., Cells, Incubation, Reagent, etc.); VALUE; DESCRIPTION.
1; Control / Compound; 20 nL; Echo 655 acoustic dispenser, Greiner 1536-well solid bottom black plate.
2; Enzyme; 4 uL; BioRAPTR FRD liquid dispenser (Beckman Coulter).
3; Incubation; 15 min; room temperature.
4; Reagent; 4 uL; 2.5 uM endogenous NS2/3 peptide substrate.
5; Incubation; 1 hr; room temperature.
6; Detection; Fluorescence; WiewLux microplate reader (PerkinElmer), 525 nm excitation, 598/25 nm emission.
NOTES (numbers refer to sequence numbers above).
1. Briefly, 20 nL DMSO, positive control ZnAc (20nM final concentration), and test compounds were transferred into a 1,536-well solid bottom black plate (789176-F, Greiner One) via Echo 655 acoustic dispenser (Beckman Coulter). For primary screens, compounds were tested at 7 concentrations, 1:3 dilution points ranging from 25 uM to 34 nM. Follow-up confirmatory screens were carried out at 11 concentrations, 1:3 dilution points from 25 uM to 0.42 nM.
2. Four uL nsP2pro enzyme mix (150 nM final concentration) in 10 mM Tris-HCl pH 8.0 with 0.01% Tween 20 assay buffer was dispensed into the plate using a BioRAPTR FRD liquid dispenser (Beckman Coulter).
3. The plate was incubated at room temperature (protected from light) for 15 min
4. Four microliter of endogenous NS2/3 peptide substrate (peptide 3: TMR-[…]/APSYR-K-QSY7; 2.5 uM final concentration) in assay buffer was added to the plate.
5. After 1 hour, plates were immediately read on a ViewLux high-throughput CCD imager (Exposure = 10 sec, Gain = High, Speed = Slow, Binning = 2X). The above assay was also incorporated in the NCATS HTS facility41, which allowed for robotic liquid and compound dispensing, microplate handling, and fluorescence reading.
Inglese J, Shamu CE and Guy RK, Reporting data from high throughput screening of small molecule libraries, Nature Chemical Biology, 2007, 3(8): 438-441. doi.org/10.1038/nchembio0807-438.
On to `CCC(C)C(=O)OC1C(C)C2(O)C(C=C(CO)CC3(O)C(=O)C(C)=CC32)C2C(C)(C)C12OC(=O)C(C)C` (stereo not given), for which the Potency result is “inactive”.

Turning to `C[C@@H]1[C@H](O)[C@@H]2OC(=O)C3=C2[C@H](CCC3)[C@@]12C[C@@H](c1ccoc1)OC2=O`, the Potency entry was “inactive”.

Turning to `CC(=O)N[C@@H](C(=O)O[C@H]1CCC(C)(C)[C@@H]2CCC3=C(COC3=O)[C@@]12C)C(C)C`, the Potency entry was “inactive”.

For `CCc1ccccc1NC(=O)c1cnn(-c2ccc(F)cc2)c1C1CCNCC1`, the Potency result was “inactive”.

With `O=C(O)c1cccc(-n2[nH]c(-c3ccccc3)cc2=O)c1`, the Potency entry is “inactive”.

Regarding `C[C@@H]1C[C@@H](O)[C@@]23CO[C@]2(CO)C[C@@H](O)CC3[C@@]12CC(c1ccoc1)OC2=O` (stereo not given in full), the Potency entry is “inactive”.

As for `CCOc1ccc(NC(=O)c2c(NC(=O)Cc3ccccc3)sc3c2CCC(C)C3)cc1` (stereo not given), the Potency is 13 µM (active).

As to `Cc1c(S(=O)(=O)O)oc2c1C(=O)C(=O)c1c-2ccc2c1CCCC2(C)C`, the Potency result was “inactive”.

For the compound `CC1=C(/C=C/C(C)=C/C=C/C(C)=C/C=C/C=C(C)/C=C/C=C(C)/C=C/C2=C(C)CCCC2(C)C)C(C)(C)CCC1`, the Potency entry is “inactive”.

Turning to `N#CSc1cc(SC#N)c(N)nc1N`, the Potency was 0.206 µM (active).

As to `CCOc1ccc(N(Cc2ccccc2)C(=O)c2nc(S(C)(=O)=O)ncc2Cl)cc1`, the Potency was 4.61 µM (active).

As for `Cn1nnnc1Sc1ncnc2n[nH]c(-c3cccc(S(C)(=O)=O)c3)c12`, the Potency was 4.47 µM (active).

Take `CCOc1ccc(NC(=O)c2c(NC(=O)Cc3ccccc3)sc3c2CCCCC3)cc1`: the Potency is 16.3 µM (active).

On to `Oc1ccc(OC2CCCCO2)cc1` (stereo not given), for which the Potency entry was “inactive”.

On to `CO[C@]1(NC(=O)CSC(F)F)C(=O)N2C(C(=O)O)=C(CSc3nnnn3CCO)CO[C@H]21`, for which the Potency result is “inactive”.
